Test systems include DU-145 prostate; K-562 leukemia; MALME-3M melanoma; MDA-MB-231 breast; RXF 393 renal; SF-268 CNS; SF-295 CNS; SF-539 CNS; UACC-257 melanoma; M14 melanoma.
Common to all, as to assay: NCI-60 one-dose screen, 48 h (100 = growth as untreated, 0 = no growth, -100 = all killed)
Conditions in all cases: 10 µM unless noted

The structures appear in SMILES notation. This is part of a sample that, as a whole, favours compounds with a hit. Of some 83,000 tested, about 20% had one in any assay.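 96-well plates, one dose, 48 hours. Percent growth reported; active if below 10.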 Unmarked numbers belong to inactive results. Calls of active or inactive are those of the source.

`COc1cc(/C=C2/C=C(c3ccc(C(C)(C)C)cc3)N(CCc3ccc(S(N)(=O)=O)cc3)C2=O)cc(OC)c1OC`: the growth is 77.1% in the assay with DU-145 prostate; 24.5% with K-562 leukemia; 68.4% in the assay on MALME-3M melanoma; 60.1% in the assay on MDA-MB-231 breast; 12.4% with RXF 393 renal; 58.2% with SF-268 CNS. Further, the growth is 49.4% with SF-295 CNS, 59% with SF-539 CNS, 62.2% in the assay with UACC-257 melanoma and 36.5% with M14 melanoma.
As for `O=C1CCCCN1CCCCC#Cc1cccc(C#Cc2cccnc2)c1`, the growth with DU-145 prostate was 109%; in the assay with K-562 leukemia, 26.9%; with MALME-3M melanoma, 249%; in the assay on MDA-MB-231 breast, 65.3%; in the assay with SF-268 CNS it was 83.2%; in the assay on SF-295 CNS, 79.9%. For the same molecule, the growth is 91.8% in the assay with SF-539 CNS, 84.4% with UACC-257 melanoma and 105% in the assay with M14 melanoma.
For the molecule `CN1CCN(C(=O)OCc2nc3c(N4CCOCC4)nc(Cl)nc3n2C)CC1`, the growth with DU-145 prostate was 1.69% (active); in the assay on K-562 leukemia, -11% (active); in the assay on MALME-3M melanoma, -65.3% (active); with MDA-MB-231 breast, -77.5% (active); in the assay on RXF 393 renal, -94.9% (active); in the assay with SF-268 CNS, 1.11% (active). Also, the growth with SF-295 CNS is 73.4%; in the assay with SF-539 CNS it was -99% (active); in the assay with UACC-257 melanoma, -64.7% (active); in the assay on M14 melanoma, -77.4% (active).
`Cc1ccc(Nc2nc(-c3cc(O)c(C)c(C)c3O)cs2)cc1`: the growth in the assay with DU-145 prostate is 97.3%; with K-562 leukemia it was 66.5%; in the assay with MALME-3M melanoma, 109%; with MDA-MB-231 breast, 104%; with RXF 393 renal, 99.3%; in the assay on SF-268 CNS, 92.3%. The growth in the assay on SF-295 CNS was 101%; with SF-539 CNS, 96.6%; in the assay on UACC-257 melanoma it was 104%; with M14 melanoma, 96.6%.
For the molecule `CCOC(=O)C(=CCC(C)C)C(=O)OCC`, the growth in the assay on DU-145 prostate is 99.3%; in the assay with K-562 leukemia it was 125%; with MALME-3M melanoma it was 120%; in the assay on MDA-MB-231 breast, 99.6%; in the assay with RXF 393 renal it was 113%; with SF-268 CNS, 94.9%. The growth with SF-295 CNS was 120%; with SF-539 CNS, 95.7%; in the assay on UACC-257 melanoma, 110%; in the assay with M14 melanoma it was 95.7%.
Turning to `O=C1/C(=C/c2ccc(F)c(F)c2)CN(C(=O)C(Cl)Cl)C/C1=C\c1ccc(F)c(F)c1`, the growth with DU-145 prostate is -98.1% (active); in the assay on K-562 leukemia, -19.4% (active); in the assay on MALME-3M melanoma it was -80.2% (active); with MDA-MB-231 breast, -73.7% (active); in the assay on RXF 393 renal it was -93.1% (active); in the assay with SF-268 CNS it was -39.4% (active). In addition, the growth with SF-295 CNS is -96.8% (active); in the assay with SF-539 CNS it was -98.9% (active); in the assay with UACC-257 melanoma it was -74.8% (active); in the assay with M14 melanoma it was -90.1% (active).
For the molecule `c1ccc(-c2cc(-c3cc(-c4ccccc4)on3)no2)cc1`, the growth with DU-145 prostate is 9.62% (active); with K-562 leukemia, 77.7%; with MALME-3M melanoma, 114%; in the assay with MDA-MB-231 breast, 105%; with RXF 393 renal, 74.8%; with SF-268 CNS it was 90.1%. In addition, the growth in the assay on SF-295 CNS was 82.2%; in the assay on SF-539 CNS, 91.3%; with UACC-257 melanoma, 79.6%; in the assay with M14 melanoma it was 109%.
For the molecule `CCCCn1c(C(=O)c2c[nH]c3ccccc23)n[nH]c1=S`, the growth was 104% with DU-145 prostate; 76.1% in the assay with K-562 leukemia; 111% in the assay with MALME-3M melanoma; 96.4% in the assay on MDA-MB-231 breast; 107% in the assay on RXF 393 renal; 96.9% with SF-268 CNS. Further, the growth was 103% in the assay on SF-295 CNS, 102% in the assay on SF-539 CNS, 94.8% in the assay with UACC-257 melanoma and 92.4% with M14 melanoma.
Consider `Cc1ccc2[nH]c(=S)[nH]c(=O)c2c1`, for which the growth in the assay on DU-145 prostate was 109%; in the assay with K-562 leukemia it was 97.1%; in the assay on MALME-3M melanoma it was 102%; in the assay with MDA-MB-231 breast, 109%; with RXF 393 renal, 104%; in the assay on SF-268 CNS it was 100%. In addition, the growth with SF-295 CNS is 104%; in the assay with SF-539 CNS, 99.7%; in the assay on UACC-257 melanoma, 101%; with M14 melanoma it was 101%.
On to `COC(=O)c1nc(-c2ccc(C)cc2)oc1Sc1ccc(C)cc1`, for which the growth was 110% with DU-145 prostate; 82% with K-562 leukemia; 122% with MALME-3M melanoma; 96.1% in the assay on MDA-MB-231 breast; 108% with RXF 393 renal; 103% with SF-268 CNS. Besides, the growth in the assay on SF-295 CNS is 114%; with SF-539 CNS it was 96.8%; with UACC-257 melanoma, 102%; in the assay with M14 melanoma it was 93.2%.
On to `CNC(=O)c1cc(Oc2ccc3nc(NC(=O)Nc4ccc(C(F)(F)F)cc4)sc3c2)ccn1`, for which the growth in the assay on DU-145 prostate is 48.9%; in the assay with K-562 leukemia, 76.3%; in the assay on MALME-3M melanoma it was 20.8%; in the assay with MDA-MB-231 breast it was 63.5%; in the assay with RXF 393 renal, 85.5%; with SF-268 CNS, 65%. Besides, the growth is 63.2% with SF-295 CNS, 82.2% in the assay on SF-539 CNS, 86.7% with UACC-257 melanoma and 35.8% in the assay on M14 melanoma.
On to `COc1cc2c(cc1OCCCOC1=C=C=C(c3ccc4c(c3)c3cc(-c5ccc(OCCCOc6cc7c(cc6OC)C(=O)N6CCC[C@H]6C=N7)cc5)ccc3n4S(=O)(=O)c3ccc(C)cc3)C=C1)N=C[C@@H]1CCCN1C2=O`, for which the growth with DU-145 prostate is -66.5% (active); in the assay with K-562 leukemia it was 8.45% (active); in the assay on MALME-3M melanoma, 240%; with MDA-MB-231 breast it was 23.3%; in the assay on SF-268 CNS, -41.8% (active); with SF-295 CNS it was -26% (active). Also, the growth in the assay on SF-539 CNS was 13.3%; in the assay with UACC-257 melanoma, 52.6%; with M14 melanoma it was 22.2%.
As to `Clc1cccc(Nc2ncnc3ccc(-c4cncc(-n5cnnn5)c4)cc23)c1`, the growth in the assay with DU-145 prostate is 43.5%; with K-562 leukemia it was 71.5%; in the assay on MALME-3M melanoma it was 88.2%; with MDA-MB-231 breast, 67.3%; in the assay with RXF 393 renal it was 48.4%; in the assay on SF-268 CNS, 70.6%. Moreover, the growth in the assay with SF-295 CNS is 76.9%; in the assay on SF-539 CNS, 87.3%; with UACC-257 melanoma, 92.9%; in the assay on M14 melanoma it was 53.2%.

The values above are taken from PubChem BioAssay (NCI).
